{"source": "PubChem BioAssay AID488864", "about": "(Broad Institute, 2010)", "note": "Potency and affinity values are given separately. The source made the active and inactive calls.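 The calls were made as follows: active = ATP signal reduced by compound, with fitted active dose under ten times the top valid tested dose; inactive = the rest, compounds that increase ATP levels included.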"}
{"experiment": "cellular ATP toxicity in rat beta cells – cell-based, CellTiter-Glo luminescence, INS-1E, dry powder, cytotoxicity control for beta-cell cytokine protection project, dose response (AID 488864)", "conditions": "INS-1E rat beta cells, 48 h, no cytokines; series mostly up to 26 µM"}
{"smiles": "C[C@@H]1CN([C@@H](C)CO)C(=O)c2cccc(NC(=O)Nc3cccc4ccccc34)c2O[C@H]1CN(C)S(=O)(=O)c1ccc(F)cc1", "outcome": "inactive"}
{"smiles": "Cc1ccc(S(=O)(=O)N(C)C[C@H]2Oc3c(NC(=O)Nc4cccc5ccccc45)cccc3C(=O)N([C@@H](C)CO)C[C@@H]2C)cc1", "outcome": "inactive"}
{"smiles": "C[C@@H]1CN([C@H](C)CO)C(=O)c2cccc(NC(=O)Nc3cccc4ccccc34)c2O[C@H]1CN(C)S(=O)(=O)c1ccc(Cl)cc1", "outcome": "inactive"}
{"smiles": "C[C@@H]1CN([C@H](C)CO)C(=O)c2cccc(NC(=O)Nc3ccccc3)c2O[C@H]1CN(C)S(=O)(=O)c1ccc(Cl)cc1", "outcome": "inactive"}
{"smiles": "COc1ccc(S(=O)(=O)N(C)C[C@@H]2Oc3c(NS(C)(=O)=O)cccc3C(=O)N([C@@H](C)CO)C[C@H]2C)cc1", "outcome": "inactive"}
{"smiles": "C[C@@H]1CN([C@@H](C)CO)C(=O)c2cccc(NC(=O)Nc3cccc4ccccc34)c2O[C@H]1CN(C)S(=O)(=O)c1ccc(Cl)cc1", "outcome": "inactive"}
{"smiles": "COc1ccc(S(=O)(=O)N(C)C[C@@H]2Oc3c(NC(=O)Nc4cccc5ccccc45)cccc3C(=O)N([C@@H](C)CO)C[C@H]2C)cc1Cl", "outcome": "inactive"}
{"smiles": "COc1ccc(NC(=O)N(C)C[C@@H]2Oc3c(NC(=O)Nc4cccc5ccccc45)cccc3C(=O)N([C@@H](C)CO)C[C@H]2C)cc1", "outcome": "inactive"}
{"smiles": "COc1ccc(S(=O)(=O)N(C)C[C@@H]2Oc3c(NC(=O)Nc4cccc5ccccc45)cccc3C(=O)N([C@H](C)CO)C[C@H]2C)cc1", "outcome": "inactive"}
{"smiles": "COc1ccc(S(=O)(=O)N(C)C[C@@H]2Oc3c(NS(=O)(=O)c4ccc(C)cc4)cccc3C(=O)N([C@@H](C)CO)C[C@H]2C)cc1", "outcome": "inactive"}
{"smiles": "COc1ccc(S(=O)(=O)N(C)C[C@@H]2Oc3c(NC(=O)C4CCOCC4)cccc3C(=O)N([C@@H](C)CO)C[C@H]2C)cc1", "outcome": "inactive"}
{"smiles": "C[C@@H]1CN([C@H](C)CO)C(=O)c2cccc(NC(=O)Nc3ccc(F)cc3)c2O[C@H]1CN(C)S(=O)(=O)c1ccc(Cl)cc1", "outcome": "inactive"}
{"smiles": "COc1ccc(S(=O)(=O)N(C)C[C@@H]2Oc3c(NC(=O)Nc4cccc5ccccc45)cccc3C(=O)N([C@@H](C)CO)C[C@H]2C)cc1OC", "outcome": "inactive"}
{"smiles": "C[C@@H]1CN([C@@H](C)CO)C(=O)c2cccc(NC(=O)Nc3cccc4ccccc34)c2O[C@H]1CN(C)C(=O)Nc1ccccc1", "outcome": "inactive"}
{"smiles": "COc1ccc(S(=O)(=O)N(C)C[C@@H]2Oc3c(NC(=O)Nc4c(C)noc4C)cccc3C(=O)N([C@@H](C)CO)C[C@H]2C)cc1", "outcome": "inactive"}
{"smiles": "COc1cccc(S(=O)(=O)N(C)C[C@@H]2Oc3c(NC(=O)Nc4cccc5ccccc45)cccc3C(=O)N([C@@H](C)CO)C[C@H]2C)c1", "outcome": "inactive"}
{"smiles": "C[C@@H]1CN([C@@H](C)CO)C(=O)c2cccc(NC(=O)Nc3cccc(Cl)c3Cl)c2O[C@H]1CN(C)S(=O)(=O)c1ccc2c(c1)OCCO2", "outcome": "inactive"}
{"smiles": "Cc1ccc(S(=O)(=O)N(C)C[C@@H]2Oc3c(NC(=O)Nc4ccc(F)cc4)cccc3C(=O)N([C@H](C)CO)C[C@H]2C)cc1", "outcome": "inactive"}
{"smiles": "C[C@@H]1CN([C@@H](C)CO)C(=O)c2cccc(NC(=O)Nc3cccc4ccccc34)c2O[C@H]1CN(C)S(=O)(=O)c1ccccc1F", "outcome": "inactive"}
{"smiles": "Cc1noc(C)c1NC(=O)N(C)C[C@@H]1Oc2c(NC(=O)Nc3cccc4ccccc34)cccc2C(=O)N([C@@H](C)CO)C[C@H]1C", "outcome": "inactive"}
{"smiles": "C[C@@H]1CN([C@@H](C)CO)C(=O)c2cccc(NC(=O)Nc3cccc4ccccc34)c2O[C@H]1CN(C)S(=O)(=O)c1ccc2c(c1)OCCO2", "outcome": "inactive"}
{"smiles": "C[C@@H]1CN([C@@H](C)CO)C(=O)c2cccc(NC(=O)Nc3cccc4ccccc34)c2O[C@H]1CN(C)C(=O)Nc1ccc(F)cc1", "outcome": "inactive"}
{"smiles": "COc1ccc(S(=O)(=O)N(C)C[C@@H]2Oc3c(NC(=O)c4ccncc4)cccc3C(=O)N([C@@H](C)CO)C[C@H]2C)cc1", "outcome": "inactive"}
{"smiles": "COc1ccccc1S(=O)(=O)N(C)C[C@@H]1Oc2c(NC(=O)Nc3cccc4ccccc34)cccc2C(=O)N([C@@H](C)CO)C[C@H]1C", "outcome": "inactive"}
{"smiles": "COc1ccc(S(=O)(=O)N(C)C[C@@H]2Oc3c(NC(=O)Nc4cccc5ccccc45)cccc3C(=O)N([C@@H](C)CO)C[C@@H]2C)cc1", "outcome": "inactive"}
{"smiles": "COc1ccc(S(=O)(=O)N(C)C[C@@H]2Oc3c(NC(=O)Nc4ccc(C(F)(F)F)cc4)cccc3C(=O)N([C@@H](C)CO)C[C@H]2C)cc1", "outcome": "inactive"}
{"smiles": "C[C@@H]1CN([C@@H](C)CO)C(=O)c2cccc(NC(=O)Nc3cccc4ccccc34)c2O[C@H]1CN(C)S(=O)(=O)c1ccc2ncsc2c1", "outcome": "inactive"}
{"smiles": "COc1ccc(S(=O)(=O)N(C)C[C@@H]2Oc3c(NC(=O)Nc4cccc5ccccc45)cccc3C(=O)N([C@@H](C)CO)C[C@H]2C)c(OC)c1", "outcome": "inactive"}
